Results taken from ChEMBL document CHEMBL2218924, “A broad activity screen in support of a chemogenomic map for kinase signalling research and drug discovery” (Biochem J, 2013).

Assays:
[1] = biological target: T1, Serine/threonine-protein kinase D2 (Homo sapiens) (UniProt Q9BZL6); conditions: at 1 µM
T1 sequence (whole entry): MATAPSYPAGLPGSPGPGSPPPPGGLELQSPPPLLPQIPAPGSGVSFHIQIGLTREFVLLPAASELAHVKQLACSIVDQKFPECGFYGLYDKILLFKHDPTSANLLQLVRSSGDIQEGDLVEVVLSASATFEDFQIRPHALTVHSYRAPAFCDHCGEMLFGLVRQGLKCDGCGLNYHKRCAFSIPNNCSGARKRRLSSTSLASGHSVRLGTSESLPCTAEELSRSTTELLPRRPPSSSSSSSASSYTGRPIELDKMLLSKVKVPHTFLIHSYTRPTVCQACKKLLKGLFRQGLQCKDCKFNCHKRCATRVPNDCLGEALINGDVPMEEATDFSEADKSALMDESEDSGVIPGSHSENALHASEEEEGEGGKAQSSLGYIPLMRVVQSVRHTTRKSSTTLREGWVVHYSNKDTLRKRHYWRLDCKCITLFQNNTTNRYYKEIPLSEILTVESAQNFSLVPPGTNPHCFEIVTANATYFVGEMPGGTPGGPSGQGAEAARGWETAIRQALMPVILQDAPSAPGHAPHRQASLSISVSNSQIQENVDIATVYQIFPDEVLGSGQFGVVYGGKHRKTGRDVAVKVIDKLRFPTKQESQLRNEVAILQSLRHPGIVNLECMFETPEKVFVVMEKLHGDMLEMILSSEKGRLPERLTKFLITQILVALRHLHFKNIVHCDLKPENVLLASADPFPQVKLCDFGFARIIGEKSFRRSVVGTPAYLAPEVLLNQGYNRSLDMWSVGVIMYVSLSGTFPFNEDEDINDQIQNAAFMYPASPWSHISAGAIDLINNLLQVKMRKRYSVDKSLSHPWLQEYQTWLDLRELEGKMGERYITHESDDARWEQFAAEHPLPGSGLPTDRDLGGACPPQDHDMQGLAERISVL

[2] = biological target: T1, Serine/threonine-protein kinase D2 (Homo sapiens); conditions: at 10 µM
[3] = biological target: T2, cGMP-dependent protein kinase 1 (Homo sapiens) (UniProt Q13976); conditions: at 1 µM
T2 sequence (whole entry): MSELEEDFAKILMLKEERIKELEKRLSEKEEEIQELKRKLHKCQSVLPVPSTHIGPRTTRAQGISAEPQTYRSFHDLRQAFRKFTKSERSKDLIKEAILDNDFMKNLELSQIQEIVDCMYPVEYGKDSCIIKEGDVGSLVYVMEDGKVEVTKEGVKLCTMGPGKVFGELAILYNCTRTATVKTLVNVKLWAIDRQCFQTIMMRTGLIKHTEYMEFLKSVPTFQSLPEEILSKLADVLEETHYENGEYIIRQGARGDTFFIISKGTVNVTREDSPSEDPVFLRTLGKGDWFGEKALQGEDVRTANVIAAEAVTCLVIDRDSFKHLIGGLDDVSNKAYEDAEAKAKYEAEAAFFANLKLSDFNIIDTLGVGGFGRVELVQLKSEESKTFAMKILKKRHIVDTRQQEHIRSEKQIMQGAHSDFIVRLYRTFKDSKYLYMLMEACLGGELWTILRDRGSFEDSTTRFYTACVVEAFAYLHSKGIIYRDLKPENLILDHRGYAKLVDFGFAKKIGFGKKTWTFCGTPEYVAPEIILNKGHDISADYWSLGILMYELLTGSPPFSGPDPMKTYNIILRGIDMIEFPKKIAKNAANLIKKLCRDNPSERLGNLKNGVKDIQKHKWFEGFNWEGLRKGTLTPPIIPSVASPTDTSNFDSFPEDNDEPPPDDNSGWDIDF

[4] = biological target: T2, cGMP-dependent protein kinase 1 (Homo sapiens); conditions: at 10 µM
[5] = biological target: T2, cGMP-dependent protein kinase 1 (Homo sapiens); conditions: at 1 µM; remark: listed apart in the source
[6] = biological target: T2, cGMP-dependent protein kinase 1 (Homo sapiens); conditions: at 10 µM; remark: listed apart in the source
[7] = biological target: T3, MAP kinase-activated protein kinase 5 (Homo sapiens) (UniProt Q8IW41); conditions: at 1 µM
T3 sequence (whole entry): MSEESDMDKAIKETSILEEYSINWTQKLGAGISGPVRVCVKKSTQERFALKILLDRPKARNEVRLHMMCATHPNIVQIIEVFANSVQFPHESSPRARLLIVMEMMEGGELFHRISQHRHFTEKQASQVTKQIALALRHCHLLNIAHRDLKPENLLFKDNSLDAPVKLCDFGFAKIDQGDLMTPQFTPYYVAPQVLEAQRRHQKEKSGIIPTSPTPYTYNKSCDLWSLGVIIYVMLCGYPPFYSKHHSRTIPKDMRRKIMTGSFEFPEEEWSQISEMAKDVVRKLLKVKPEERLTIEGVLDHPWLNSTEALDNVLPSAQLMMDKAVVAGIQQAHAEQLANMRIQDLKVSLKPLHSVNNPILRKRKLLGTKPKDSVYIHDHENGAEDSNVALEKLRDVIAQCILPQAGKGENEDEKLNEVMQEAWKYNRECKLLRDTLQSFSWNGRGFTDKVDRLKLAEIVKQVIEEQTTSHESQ

[8] = biological target: T3, MAP kinase-activated protein kinase 5 (Homo sapiens); conditions: at 10 µM
[9] = biological target: Serine/threonine-protein kinase N2 (Homo sapiens) (UniProt Q16513); conditions: at 1 µM
[10] = biological target: Serine/threonine-protein kinase N2 (Homo sapiens) (UniProt Q16513); conditions: at 10 µM
[11] = biological target: Tyrosine-protein kinase FRK (Homo sapiens) (UniProt P42685); conditions: at 1 µM
[12] = biological target: Tyrosine-protein kinase FRK (Homo sapiens) (UniProt P42685); conditions: at 10 µM
[13] = biological target: T4, Phosphorylase b kinase gamma catalytic chain, liver/testis isoform (Homo sapiens) (UniProt P15735); conditions: at 1 µM
T4 sequence (whole entry): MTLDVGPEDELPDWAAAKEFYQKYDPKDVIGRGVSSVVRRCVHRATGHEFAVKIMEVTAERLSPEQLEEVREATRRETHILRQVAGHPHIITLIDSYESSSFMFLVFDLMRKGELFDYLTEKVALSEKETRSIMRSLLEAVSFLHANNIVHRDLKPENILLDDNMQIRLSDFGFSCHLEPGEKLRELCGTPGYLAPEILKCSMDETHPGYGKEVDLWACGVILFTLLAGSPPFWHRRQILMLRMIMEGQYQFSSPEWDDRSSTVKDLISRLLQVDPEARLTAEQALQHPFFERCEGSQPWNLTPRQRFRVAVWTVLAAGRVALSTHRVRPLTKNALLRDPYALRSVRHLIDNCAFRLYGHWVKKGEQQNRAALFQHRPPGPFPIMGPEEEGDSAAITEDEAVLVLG

[14] = biological target: T4, Phosphorylase b kinase gamma catalytic chain, liver/testis isoform (Homo sapiens); conditions: at 10 µM
[15] = biological target: Serine/threonine-protein kinase pim-1 (Homo sapiens) (UniProt P11309); conditions: at 1 µM
[16] = biological target: Serine/threonine-protein kinase pim-1 (Homo sapiens) (UniProt P11309); conditions: at 10 µM
[17] = biological target: Serine/threonine-protein kinase pim-2 (Homo sapiens) (UniProt Q9P1W9); conditions: at 1 µM
[18] = biological target: Serine/threonine-protein kinase pim-2 (Homo sapiens) (UniProt Q9P1W9); conditions: at 10 µM
[19] = biological target: Serine/threonine-protein kinase pim-3 (Homo sapiens) (UniProt Q86V86); conditions: at 1 µM
[20] = biological target: Serine/threonine-protein kinase pim-3 (Homo sapiens) (UniProt Q86V86); conditions: at 10 µM

Sequence of Serine/threonine-protein kinase N2 (Homo sapiens) (Q16513 whole entry, looked up): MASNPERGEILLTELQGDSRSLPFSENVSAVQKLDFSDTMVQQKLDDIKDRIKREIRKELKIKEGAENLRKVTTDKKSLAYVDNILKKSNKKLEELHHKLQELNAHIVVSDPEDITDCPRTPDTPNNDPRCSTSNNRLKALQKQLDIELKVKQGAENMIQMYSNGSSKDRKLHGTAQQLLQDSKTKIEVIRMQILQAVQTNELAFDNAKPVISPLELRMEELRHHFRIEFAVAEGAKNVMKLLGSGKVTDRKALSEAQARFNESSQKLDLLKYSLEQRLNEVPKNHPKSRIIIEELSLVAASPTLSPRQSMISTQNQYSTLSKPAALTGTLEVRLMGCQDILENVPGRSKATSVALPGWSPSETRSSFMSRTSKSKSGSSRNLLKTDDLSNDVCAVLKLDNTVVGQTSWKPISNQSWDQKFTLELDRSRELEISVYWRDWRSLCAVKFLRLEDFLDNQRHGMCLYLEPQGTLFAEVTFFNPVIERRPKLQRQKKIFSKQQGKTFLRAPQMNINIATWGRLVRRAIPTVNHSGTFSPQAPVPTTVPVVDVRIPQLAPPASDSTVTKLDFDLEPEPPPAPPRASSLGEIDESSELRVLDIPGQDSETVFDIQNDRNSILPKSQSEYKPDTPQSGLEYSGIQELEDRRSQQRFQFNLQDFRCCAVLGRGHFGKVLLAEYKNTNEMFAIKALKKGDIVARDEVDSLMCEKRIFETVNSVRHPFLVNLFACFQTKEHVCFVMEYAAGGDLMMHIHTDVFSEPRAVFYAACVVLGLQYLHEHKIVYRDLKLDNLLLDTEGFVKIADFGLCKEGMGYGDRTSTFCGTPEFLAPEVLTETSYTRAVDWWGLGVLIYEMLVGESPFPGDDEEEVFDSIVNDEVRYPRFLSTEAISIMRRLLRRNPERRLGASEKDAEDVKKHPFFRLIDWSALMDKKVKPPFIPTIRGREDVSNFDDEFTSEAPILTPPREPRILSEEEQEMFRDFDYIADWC
Sequence of Serine/threonine-protein kinase pim-1 (Homo sapiens) (P11309 whole entry, looked up): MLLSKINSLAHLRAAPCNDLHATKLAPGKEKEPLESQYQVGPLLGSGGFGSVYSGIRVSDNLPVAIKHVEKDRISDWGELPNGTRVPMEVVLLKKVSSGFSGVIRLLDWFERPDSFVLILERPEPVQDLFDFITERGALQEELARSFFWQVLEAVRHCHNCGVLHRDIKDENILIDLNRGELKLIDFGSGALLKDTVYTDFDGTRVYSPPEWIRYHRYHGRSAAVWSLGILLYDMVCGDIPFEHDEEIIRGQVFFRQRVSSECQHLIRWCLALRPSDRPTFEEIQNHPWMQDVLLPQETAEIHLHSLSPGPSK
Sequence of Serine/threonine-protein kinase pim-2 (Homo sapiens) (Q9P1W9 whole entry, looked up): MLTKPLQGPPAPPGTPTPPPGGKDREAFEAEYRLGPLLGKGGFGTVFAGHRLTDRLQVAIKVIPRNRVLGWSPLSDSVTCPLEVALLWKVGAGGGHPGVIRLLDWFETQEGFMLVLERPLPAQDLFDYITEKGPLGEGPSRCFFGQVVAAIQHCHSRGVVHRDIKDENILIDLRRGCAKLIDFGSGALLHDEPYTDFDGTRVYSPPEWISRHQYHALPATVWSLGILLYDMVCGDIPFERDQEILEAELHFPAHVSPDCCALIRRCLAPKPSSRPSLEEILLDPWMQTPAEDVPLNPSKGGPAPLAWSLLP
Sequence of Tyrosine-protein kinase FRK (Homo sapiens) (P42685 whole entry, canonical isoform): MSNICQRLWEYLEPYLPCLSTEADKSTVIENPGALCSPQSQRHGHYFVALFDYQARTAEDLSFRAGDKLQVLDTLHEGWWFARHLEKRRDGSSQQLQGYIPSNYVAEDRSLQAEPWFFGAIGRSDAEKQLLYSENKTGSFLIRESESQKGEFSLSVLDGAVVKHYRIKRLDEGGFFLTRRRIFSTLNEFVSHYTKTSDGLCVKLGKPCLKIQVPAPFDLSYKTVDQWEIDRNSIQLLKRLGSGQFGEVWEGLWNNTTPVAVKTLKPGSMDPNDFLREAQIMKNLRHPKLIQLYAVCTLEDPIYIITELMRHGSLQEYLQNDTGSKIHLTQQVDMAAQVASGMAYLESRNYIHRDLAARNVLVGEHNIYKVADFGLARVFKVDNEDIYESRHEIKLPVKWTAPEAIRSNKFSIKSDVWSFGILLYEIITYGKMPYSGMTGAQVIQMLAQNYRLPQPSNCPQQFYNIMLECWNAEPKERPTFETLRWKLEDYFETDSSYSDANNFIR

SMILES | residual activity [1] [%] | residual activity [2] [%] | residual activity [3] [%] | residual activity [4] [%] | residual activity [5] [%] | residual activity [6] [%] | residual activity [7] [%] | residual activity [8] [%] | residual activity [9] [%] | residual activity [10] [%] | residual activity [11] [%] | residual activity [12] [%] | residual activity [13] [%] | residual activity [14] [%] | residual activity [15] [%] | residual activity [16] [%] | residual activity [17] [%] | residual activity [18] [%] | residual activity [19] [%] | residual activity [20] [%]
O=C1Nc2ccc3ncsc3c2/C1=C/c1c[nH]cn1 | 30 | 3 | 13 | 2 | 7 | 1 | 49 | 18 | 4 | 2 | 83 | 33 | 47 | 10 | 26 | 5 | 13 | 3 | 53 | 11
COc1ccc2c(c[n+](C)c3c4cc5c(cc4ccc23)OCO5)c1OC |  |  |  | 92 | 92 | 87 | 84 | 52 |  | 92 | 94 | 69 | 111 | 96 | 93 | 93 | 86 | 88 | 100 | 95
COC(=O)[C@@]1(O)C[C@H]2O[C@]1(C)n1c3ccccc3c3c4c(c5c6ccccc6n2c5c31)C(=O)NC4 | 2 | 0 | 10 | 1 | 9 | 2 | 19 | 0 | 1 | 1 | 25 | 6 | 0 | 1 | 10 | 1 | 2 | -2 | 31 | 5
CCc1nc(-c2ccc(OC)cc2)[nH]c1-c1ccncc1 |  |  |  |  |  |  |  |  | 102 | 74 | 102 | 100 | 103 | 105 |  |  | 126 | 125 |  | 
C[S+]([O-])c1ccc(-c2nc(-c3ccc(F)cc3)c(-c3ccncc3)[nH]2)cc1 (stereo not drawn) | 105 | 90 | 101 | 99 | 125 | 107 | 145 | 104 | 103 | 107 | 71 | 17 | 109 | 106 | 84 | 97 | 125 | 96 | 107 | 
COc1ccc2c(c1)/C(=C/c1cnc[nH]1)C(=O)N2 | 97 | 39 |  |  |  |  | 122 | 63 |  | 40 |  |  |  | 22 | 66 | 32 | 69 | 19 |  | 52
c1cc(-c2cnn3cc(-c4ccc(OCCN5CCCCC5)cc4)cnc23)ccn1 |  |  | 73 | 25 | 66 | 12 |  |  | 47 | 6 | 65 | 7 | 34 | 4 | 104 | 60 | 117 | 127 |  | 
COc1cc2ncnc(Nc3ccc(OCc4ccccc4)cc3)c2cc1OC | 98 | 98 | 115 | 125 | 72 | 88 | 111 | 83 | 109 | 111 | 98 | 123 | 98 | 113 | 99 | 90 | 110 | 105 | 107 | 100
